Assay results from PubChem BioAssay AID652054 (National Center for Advancing Translational Sciences (NCATS), 2013).
Out of some 360,000 compounds screened, about 9,100 (2.5%) were called active. About 4% were inconclusive and are not listed. The sample holds actives, similar compounds and a random draw of the others, so the mix is not that of the screen. Rule as the data show it: active = max response below about -50%; inconclusive = no clear call, values can overlap the other calls; inactive = above that.

Biological target: D(3) dopamine receptor (Homo sapiens) (UniProt P35462)
Sequence (P35462 whole entry, looked up): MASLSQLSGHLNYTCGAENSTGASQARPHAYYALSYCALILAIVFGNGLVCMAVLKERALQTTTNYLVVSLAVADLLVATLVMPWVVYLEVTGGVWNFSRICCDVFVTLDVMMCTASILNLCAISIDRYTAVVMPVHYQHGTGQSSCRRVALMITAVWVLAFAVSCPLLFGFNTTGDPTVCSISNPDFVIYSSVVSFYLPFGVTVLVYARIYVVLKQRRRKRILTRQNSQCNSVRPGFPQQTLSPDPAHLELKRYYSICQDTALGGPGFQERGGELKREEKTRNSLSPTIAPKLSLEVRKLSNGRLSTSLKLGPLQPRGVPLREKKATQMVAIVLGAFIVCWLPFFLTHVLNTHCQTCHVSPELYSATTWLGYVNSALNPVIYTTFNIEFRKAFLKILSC
Assay: qHTS of D3 Dopamine Receptor Antagonist: qHTS
Conditions: D3R cells, DiscoveRx beta-arrestin luminescence, antagonist mode; active compounds read low
Outline: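 Cells plated overnight at 1500 cells/well, then exposed to library compounds with dopamine controls for 90 minutes at 37 degrees C. DiscoveRx reagent added for 30–60 minutes at room temperature; luminescence read, quantitative HTS format.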
% is scaled to controls: 0 for no effect and ±100 for the full control effect.

SMILES	max response, negative = inhibition
CCCN(CC1COc2ccccc2O1)C(=S)Nc1ccc(C)cc1 (stereo not given)	-53.1% (active)
CCOC(=O)C1CCCN(C(=O)c2cccc3ccccc23)CC1 (stereo not given)	15.1% (inactive)
N#C/C(=C(/O)Cc1cccc2ccccc12)c1nc2ccccc2s1	-26.8% (inactive)
Cc1ccc(C)c(N2CCN(S(=O)(=O)c3ccc4c(c3)oc(=O)n4C)CC2)c1	19.9% (inactive)
COC(=O)[C@@]12C[C@@H](CC(=O)NCCCCc3ccccc3)C(=O)N(CCc3ccc(OC)c(OC)c3)C1=CCC(C)(C)C2	-7.78% (inactive)
CC1=C(C(=O)N(C)C)CC(CC(=O)NCCc2ccccn2)C(=O)N1CCC1=CCCCC1 (stereo not given)	-22.1% (inactive)
COc1cc(NC(=O)COc2ccccc2Cl)ccc1NC(=O)C(C)C	-74% (active)
CCn1c(SCC(=O)N2CCCC2=O)nc2ccccc21	7.76% (inactive)
O=S1(=O)CC(N2CCN(Cc3ccccc3F)CC2)CN1Cc1cn(Cc2cccc(C(F)(F)F)c2)nn1 (stereo not given)	1.97% (inactive)
O=C(NCc1ccc(F)cc1)c1cc(C2CCCCN2C(=O)c2cccs2)on1 (stereo not given)	12.8% (inactive)
CCOC(=O)[C@]12CCCC=C1N(Cc1ccc3c(c1)OCO3)C(=O)[C@H](CC(=O)N1CCN(C(=O)c3ccco3)CC1)C2	-0.946% (inactive)
O=[N+]([O-])/C=C/c1ccc2c(ccn2Cc2ccccc2)c1	-54.4% (active)
CC(=O)Nc1ccc(-c2ccnc3c2CC(C(=O)NC(C)C)O3)cc1 (stereo not given)	23.5% (inactive)
CCCNC(=O)C1(C)CCN1C(=O)C1(c2ccccc2)CC1 (stereo not given)	-7.67% (inactive)
CN(C)CC/C=C1\c2ccccc2CSc2ccccc21	-54.4% (active)
CC(C)C(c1nnnn1Cc1ccccc1)N1CCC(C(N)=O)CC1 (stereo not given)	14.4% (inactive)
COc1ccc(CCNC(=O)COC(=O)/C=C/c2cccs2)cc1OC	-11.9% (inactive)
N#Cc1ccc(-c2nc3c(Cl)cc(C(F)(F)F)cn3c2Cc2ccccc2C(F)(F)F)cc1	8.9% (inactive)
CCOC(=O)N1CCN(S(=O)(=O)c2ccc(Br)cc2)CC1	8.1% (inactive)
Cc1ccc(-c2cc(C(=O)NC3CCN(Cc4ccccc4)CC3)c3ccccc3n2)cc1	-13.4% (inactive)
CC1(C(=O)Nc2cccc3c2CCCC3)CCN1C(=O)C1(c2ccccc2)CC1 (stereo not given)	11.6% (inactive)
CCN(CC(=O)Nc1c(F)cccc1F)C(=O)c1ccc(Sc2nncn2C)c([N+](=O)[O-])c1	2.59% (inactive)
O=C(NN=Cc1ccc2c(c1)CCC2)c1ccccc1O	10.4% (inactive)
O=C(COc1ccc(S(=O)(=O)N2CCCC2)cc1[N+](=O)[O-])N1CCCCC1	-6.05% (inactive)
CCCCOCCCNC(=O)C[C@@H]1C[C@@]2(C(=O)OC)CCCCC=C2N(CCC2=CCCCC2)C1=O	0% (inactive)
COc1ccc([C@H]2CC(=O)C=C(/C=C/c3ccc(Cl)cc3)C2)cc1	-56.6% (active)
N#Cc1cccc(NC(=O)c2cc(C3CCCCN3C(=O)CCc3ccccc3)on2)c1 (stereo not given)	-8.91% (inactive)
N#Cc1ccc(C(=O)Nc2nc(-c3cccs3)c(C(=O)C(F)(F)F)s2)cc1	-58.8% (active)

SMILES	max response, negative = inhibition
CCCCN1CC(N2CCN(Cc3cccc(C)c3)CC2)CS1(=O)=O (stereo not given)	0.736% (inactive)
CN(Cc1ccccc1F)C(=O)C(Cc1ccccc1)NC(=O)c1ccccc1 (stereo not given)	41.6% (inactive)
S=c1[nH]nc2c3c4c(sc3ncn12)CCCC4	-92.7% (active)
CC(C)Cn1cc(-c2cncc3nccn23)cn1	19.7% (inactive)
CCC(C)(C)n1nnnc1C(c1cccs1)N1CCN(c2nc3ccccc3s2)CC1 (stereo not given)	-16.1% (inactive)
Cc1ccc(C)c(OCC(=O)NNC(=O)C2CCC2)c1	1.58% (inactive)
COCCNC(=O)c1cc2c(Br)ccc(Br)c2nc1N	-12.2% (inactive)
COc1ccc(-n2nnc3c(=O)n(CC(=O)OCc4ccccc4)cnc32)cc1	7.78% (inactive)
S=C(NCCCc1ccccc1)Nc1ccc(Br)cc1	11.9% (inactive)
CC(=O)Nc1cc(-c2ccccc2N(C)C)cn2c(-c3ccc(F)c(Cl)c3)cnc12	-55.6% (active)
Cc1ccc(C(=O)NC(=S)Nc2ccc3[nH]c(=O)[nH]c3c2)cc1C	-9.59% (inactive)
CC(=O)N1C[C@@H](CO)[C@@H](N(C)C(=O)c2ccco2)C[C@H]1c1ccccc1	0% (inactive)
COc1cc2c(cc1O)C(SC)=NC(C)(C)C2	-89.4% (active)
O=S1(=O)CCN(Cc2ccccc2)CC1	-8.1% (inactive)
COc1cccc(-c2nc(CS(=O)(=O)CC(=O)NCCc3ccc(OC)c(OC)c3)c(C)o2)c1	1.08% (inactive)
CC(=O)OCC(C)n1c(=O)c2ccccc2n1C(C)=O (stereo not given)	0.665% (inactive)
Cc1ccc(S(=O)(=O)N2CCC(=O)N([C@H](COCc3ccccc3)C(C)C)CC2)cc1	8.56% (inactive)
NC(CSC(c1ccccc1)(c1ccccc1)c1ccc(-c2ccccc2)cc1)C(=O)O (stereo not given)	6.39% (inactive)
O=C(NCc1ccc(F)cc1F)[C@@H]1CCCN1C(=O)[C@@H]1CCCN1C(=O)c1cccc(Cl)c1	-16.8% (inactive)
O=[N+]([O-])c1ccc(N2CCN(c3ccc(F)cc3)CC2)cn1	1.91% (inactive)
CCOC(=O)[C@]12CCCC=C1N(CCC1=CCCCC1)C(=O)[C@H](CC(=O)NCCCOC)C2	7.2% (inactive)
CC(C)OCC(O)CN1CCN(C(c2ccccc2)c2ccccc2)CC1 (stereo not given)	-50.4% (active)
CCc1nc2ccccc2c(C(=O)NCc2ccc(OC)cc2)c1C	-8.59% (inactive)
CCSc1ncnc2c(C#N)c3n(c12)CCCCC3	-10.2% (inactive)
OCCN1CCN(c2ncnc3c2ncn3[C@H]2CN(Cc3ccco3)C[C@@H](CO)O2)CC1	-7.83% (inactive)
COC(=O)c1ccc(CN2C(=O)C(Cc3ccccc3)ON=C2c2ncccc2C)o1 (stereo not given)	14.2% (inactive)
Cc1cc(OCCN2CCCC2)cc(C(C)C)c1	-86% (active)
